# Reference: the supplement of paper PMC6897291
# Counter-ions that a name gives are not always drawn.
# Assays:
# U-2932 [1] = test: growth inhibition by drug alone (1 - RLU/untreated control) (fraction); higher = stronger inhibition; details: 177Lu-lilotomab satetraxetan 0 ug/ml
# How it was run: (§1)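 Plates pre-printed with the Selleck Cambridge Cancer Compound library at 10/100 nM (RIVA) or 10/1,000 nM (U-2932) received 3,000 cells/well. These cells had been washed after 18 h untreated or with a radiolabelled anti-CD37 antibody conjugate (~600 MBq/mg; 0.5 µg/ml RIVA, 1 µg/ml U-2932). Growth inhibition was obtained from RealTime-Glo luminescence in relation to untreated no-drug wells. Each daily read from day 3, taken after 1 h at 37°C, was converted as 1 − RLU/mean of 48 such wells per plate.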
# RIVA [2] = test: as above; details: 177Lu-lilotomab satetraxetan 0 ug/ml
# How it was run: as §1
# U-2932 [3] = test: growth inhibition by drug plus 177Lu-lilotomab satetraxetan (1 - RLU/untreated control) (fraction); higher = stronger inhibition; details: 177Lu-lilotomab satetraxetan 1 ug/ml
# How it was run: as §1
# RIVA [4] = test: as above; details: 177Lu-lilotomab satetraxetan 0.5 ug/ml
# How it was run: as §1
Compound,"growth inhibition by drug alone (U-2932 [1]; 10 nM, time (day): 3)","growth inhibition by drug alone (U-2932 [1]; 10 nM, time (day): 4)","growth inhibition by drug alone (U-2932 [1]; 10 nM, time (day): 5)","growth inhibition by drug alone (U-2932 [1]; 10 nM, time (day): 6)","growth inhibition by drug alone (U-2932 [1]; 1000 nM, time (day): 3)","growth inhibition by drug alone (U-2932 [1]; 1000 nM, time (day): 4)","growth inhibition by drug alone (U-2932 [1]; 1000 nM, time (day): 5)","growth inhibition by drug alone (U-2932 [1]; 1000 nM, time (day): 6)","growth inhibition by drug alone (RIVA [2]; 10 nM, time (day): 3)","growth inhibition by drug alone (RIVA [2]; 10 nM, time (day): 4)","growth inhibition by drug alone (RIVA [2]; 10 nM, time (day): 5)","growth inhibition by drug alone (RIVA [2]; 10 nM, time (day): 6)","growth inhibition by drug alone (RIVA [2]; 100 nM, time (day): 3)","growth inhibition by drug alone (RIVA [2]; 100 nM, time (day): 4)","growth inhibition by drug alone (RIVA [2]; 100 nM, time (day): 5)","growth inhibition by drug alone (RIVA [2]; 100 nM, time (day): 6)","growth inhibition by drug plus 177Lu-lilotomab satetraxetan (U-2932 [3]; 10 nM, time (day): 3)","growth inhibition by drug plus 177Lu-lilotomab satetraxetan (U-2932 [3]; 10 nM, time (day): 4)","growth inhibition by drug plus 177Lu-lilotomab satetraxetan (U-2932 [3]; 10 nM, time (day): 5)","growth inhibition by drug plus 177Lu-lilotomab satetraxetan (U-2932 [3]; 10 nM, time (day): 6)","growth inhibition by drug plus 177Lu-lilotomab satetraxetan (U-2932 [3]; 1000 nM, time (day): 3)","growth inhibition by drug plus 177Lu-lilotomab satetraxetan (U-2932 [3]; 1000 nM, time (day): 4)","growth inhibition by drug plus 177Lu-lilotomab satetraxetan (U-2932 [3]; 1000 nM, time (day): 5)","growth inhibition by drug plus 177Lu-lilotomab satetraxetan (U-2932 [3]; 1000 nM, time (day): 6)","growth inhibition by drug plus 177Lu-lilotomab satetraxetan (RIVA [4]; 10 nM, time (day): 3)","growth inhibition by drug plus 177Lu-lilotomab satetraxetan (RIVA [4]; 10 nM, time (day): 4)","growth inhibition by drug plus 177Lu-lilotomab satetraxetan (RIVA [4]; 10 nM, time (day): 5)","growth inhibition by drug plus 177Lu-lilotomab satetraxetan (RIVA [4]; 10 nM, time (day): 6)","growth inhibition by drug plus 177Lu-lilotomab satetraxetan (RIVA [4]; 100 nM, time (day): 3)","growth inhibition by drug plus 177Lu-lilotomab satetraxetan (RIVA [4]; 100 nM, time (day): 4)","growth inhibition by drug plus 177Lu-lilotomab satetraxetan (RIVA [4]; 100 nM, time (day): 5)","growth inhibition by drug plus 177Lu-lilotomab satetraxetan (RIVA [4]; 100 nM, time (day): 6)"
Clc1ccc(Nc2nnc(Cc3ccncc3)c3ccccc23)cc1 [Vatalanib dihydrochloride (PTK787)],0.0493,0.0329,-0.0325,-0.0722,0.00749,0.0478,-0.0105,-0.12,-0.0393,-0.0522,-0.084,-0.232,-0.0903,-0.0658,-0.0924,-0.165,-0.0142,0.0115,0.0124,0.0638,-0.0725,0.0231,-0.00359,-0.0503,0.334,0.509,0.527,0.534,0.328,0.442,0.439,0.426
CS(=O)(=O)CCNCc1ccc(-c2ccc3ncnc(Nc4ccc(OCc5cccc(F)c5)c(Cl)c4)c3c2)o1 [Lapatinib Ditosylate (Tykerb)],0.0817,0.081,0.00227,-0.0646,0.0164,0.0506,-0.0238,-0.169,-0.0232,0.00959,-0.0719,-0.295,-0.283,-0.179,-0.183,-0.291,0.108,0.154,0.199,0.225,0.0709,0.127,0.153,0.277,0.649,0.657,0.672,0.674,0.379,0.475,0.487,0.486
Nc1nc2[nH]cc(CCc3ccc(C(=O)N[C@@H](CCC(=O)O)C(=O)O)cc3)c2c(=O)[nH]1 [Pemetrexed],-0.0147,-0.0188,-0.0965,-0.27,0.905,0.948,0.965,0.974,-0.121,-0.198,-0.281,-0.489,-0.293,-0.377,-0.377,-0.54,-0.058,-0.0226,0.000411,0.0568,0.893,0.951,0.97,0.979,–,–,–,–,–,–,–,–
C[S+]([O-])c1ccc(-c2nc(-c3ccc(F)cc3)c(-c3ccncc3)[nH]2)cc1 (stereo not drawn),0.109,0.0691,0.0651,0.00981,0.494,0.396,0.258,0.202,-0.0319,0.0179,-0.0545,-0.284,-0.128,-0.0437,-0.0833,-0.227,0.103,0.123,0.206,0.225,0.441,0.358,0.325,0.374,0.668,0.678,0.684,0.677,0.322,0.441,0.432,0.451
COc1c(C)c2c(c(O)c1C/C=C(\C)CCC(=O)OCCN1CCOCC1)C(=O)OC2 [Mycophenolate mofetil (CellCept)],0.0454,0.0504,-0.00114,-0.00474,0.727,0.792,0.743,0.673,0.15,0.0186,-0.0505,-0.245,0.284,0.214,0.154,0.0335,0.0524,0.064,0.0624,0.115,0.826,0.893,0.89,0.878,–,–,–,–,–,–,–,–
CCCCCCCc1ccc(CCc2cccc(O)c2C(=O)O)cc1,-0.00199,-0.0102,-0.0455,-0.106,0.0439,0.0243,-0.0103,0.0409,-0.000498,-0.0468,-0.0726,-0.153,-0.176,-0.164,-0.186,-0.241,-0.0136,0.0406,0.0811,0.11,0.0189,0.0723,0.084,0.179,0.588,0.59,0.619,0.624,0.545,0.607,0.62,0.624
Cc1ccc(S(=O)(=O)C=CC#N)cc1,0.107,0.0923,-0.0275,-0.041,-0.00518,0.09,0.058,-0.0332,0.0697,-0.00988,-0.0606,-0.287,0.12,0.0423,0.00106,-0.129,0.00206,0.0303,0.0547,0.0948,0.00618,0.193,0.194,0.225,0.414,0.5,0.522,0.534,0.401,0.472,0.47,0.452
